In ChEMBL document CHEMBL3433997, “St. Jude Leishmania screening dataset” (2016):

Key:
Type in all cases: functional
[1] = target: Solute carrier family 2, facilitated glucose transporter member 1 (Homo sapiens) (UniProt P11166); assay: ST_JUDE_LEISH: Cytotoxicity at 2uM final concentration against transgenic Leishmania Mexicana promastigotes LmGLUT1 that are glucose transport deficient and complemented with the human glucose transporter GLUT1. Activity is measured by DNA content using SYBR green in vitro
[2] = target: Hexose transporter 1 (Plasmodium falciparum) (UniProt O97467); assay: ST_JUDE_LEISH: Cytotoxicity at 2uM final concentration against transgenic Leishmania Mexicana promastigotes LmPfHT that are glucose transport deficient and complemented with the Plasmodium falciparum hexose transporter. Activity is measured by DNA content using SYBR green in vitro
[3] = target: Glucose transporter (Leishmania mexicana) (UniProt O61059); assay: ST_JUDE_LEISH: Cytotoxicity at 2uM final concentration against transgenic Leishmania Mexicana promastigotes LmGT2 that are glucose transport deficient and complemented with the L. Mexicana glucose transporter 2. Activity is measured by DNA content using SYBR green in vitro

Solute carrier family 2, facilitated glucose transporter member 1 (Homo sapiens), sequence (P11166 whole entry): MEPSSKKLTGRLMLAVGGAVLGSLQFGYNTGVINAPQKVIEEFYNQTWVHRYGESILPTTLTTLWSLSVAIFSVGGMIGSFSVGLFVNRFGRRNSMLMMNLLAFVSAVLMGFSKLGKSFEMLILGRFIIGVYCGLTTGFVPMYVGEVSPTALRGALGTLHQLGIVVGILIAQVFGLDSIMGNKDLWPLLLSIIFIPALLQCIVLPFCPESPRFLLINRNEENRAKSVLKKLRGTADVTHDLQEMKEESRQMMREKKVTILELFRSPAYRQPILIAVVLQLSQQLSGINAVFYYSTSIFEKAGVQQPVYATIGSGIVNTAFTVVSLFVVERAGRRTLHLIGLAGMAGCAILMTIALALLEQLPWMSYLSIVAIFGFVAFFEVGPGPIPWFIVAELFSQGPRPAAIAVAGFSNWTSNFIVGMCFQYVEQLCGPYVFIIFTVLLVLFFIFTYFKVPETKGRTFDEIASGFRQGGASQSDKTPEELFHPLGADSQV

Row | Structure (SMILES) | inhibition [1] [%] | inhibition [2] [%] | inhibition [3] [%]
1 | c1ccc(Oc2ccc(Nc3ccnc4cc(-c5ccc(CNCCN6CCOCC6)o5)ccc34)cc2)nc1 | 2.93 | 2.52 | 2.3
2 | Cc1nnsc1C(=O)Nc1cccc(-c2cccc(-c3nc4cc(F)ccc4[nH]3)c2)c1 | 0.66 | 0.05 | -2.12
3 | COc1cc(NC(=O)N2CCc3ccc(OCCC4CCCN4C)cc32)cc(C(F)(F)F)c1 (stereo unspecified) | -0.5 | 0.15 | -0.48
4 | O=C(Nc1cc(C(F)(F)F)ccc1-n1cncn1)C1(c2ccccc2)CC1 | -1.28 | -1.95 | 0.27
5 | COc1ccc2nc(C)cc(Nc3ccc(Oc4ccc5ccccc5c4Cl)c(Cl)c3)c2c1 | 13.7 | 12.6 | 8.39
6 | CCCc1cc(OC)c(CC2c3cc(O)c(C)cc3CCN2C)cc1OC (stereo unspecified) | -2.27 | -4.03 | 3.59
7 | Oc1ccc(CCNCCCCCCNCCc2ccc(-c3ccccc3)cc2)cc1O | 1.33 | 1.69 | 1.57
8 | COc1ccc(N2CCN(CCCCNC(=O)c3ccc(NC(=O)c4ccc(OC(F)(F)F)cc4)cc3)CC2)c(OC)c1 | 5.81 | 5.69 | 6.29
9 | COc1ccc2nccc([C@@H](O)CN3CCC(NC(=O)/C=C/c4cccc(NC(C)=O)c4)CC3)c2c1 | 3.71 | 3.46 | 4.66
10 | COc1cc(C(=O)Nc2ccc(-c3nc4ccccc4[nH]3)cc2)cc(OC)c1OC | 2.49 | 2.26 | 3.39
11 | O=C(NCCc1ccccc1)[C@H](Cc1ccccc1)Nc1ccnc(NCC2CCCCC2)n1 | -0.55 | 2.47 | 0.61
12 | CN(C)c1ccc(CN2CCC(NC(=O)c3ccc(-c4ccccc4F)s3)CC2)cc1 | -0.33 | -1.02 | -6.69
13 | Oc1cc2c(cc1CN1CCN(Cc3cccs3)CC1)CCC2 | 0.97 | -0.33 | 2.76
14 | O=C(Nc1ccc(Cl)cc1)Nc1ccc(-c2ccc(-c3nc4ccccc4[nH]3)cc2)cc1 | 2.4 | 3.97 | 0.96
15 | O=C(Nc1ccc(Cl)cc1)Nc1ccc2c(c1)N1CCN=C1S2 | -0.81 | -1.2 | 5.02
16 | CC(=O)Nc1cccc(C(=O)Nc2cccc(-c3ccc(-c4nc5cccc(C)c5[nH]4)cc3)c2)c1 | 0.33 | 1.27 | 4.99

Row | Structure (SMILES) | inhibition [1] [%] | inhibition [2] [%] | inhibition [3] [%]
17 | COc1ccc(NC(=O)Nc2ccc(-c3ccncc3)c(C(F)(F)F)c2)cc1N1CCN(C)CC1 | 13.1 | 12.6 | 9.27
18 | Nc1cccc(CNCc2cccc(-c3cccc(-c4nc5cc(C(F)(F)F)ccc5[nH]4)c3)c2)c1 | 1.23 | -0.22 | 1.43
19 | CCc1ccc(CN(Cc2ccc(C)cc2)Cc2ccc(NC(C)=O)cc2)cc1 | 2.72 | 3.95 | 2.91
20 | CCc1ccccc1N=C1c2c(cccc2[N+](=O)[O-])C(=O)C1C(C)=O (stereo unspecified) | -1.62 | -1.21 | -2.14
21 | COc1cccc(NC(=O)NCCNc2ccnc(Nc3ccc(F)cc3)n2)c1 | 4.09 | 5.04 | 0.9
22 | Cn1ccc(C(=O)Nc2ccc3c(c2)CN(Cc2ccc(N4CCCC4)o2)CCC3)n1 | 28.5 | 54.6 | -0.65
23 | O=C(Nc1cccc(-c2nn3ccccc3c2-c2ccnc(Nc3cccc(F)c3)n2)c1)c1c(F)ccc(F)c1F | 6.01 | 9.13 | 5.56
24 | COc1cccc(C(=O)N2CCOC(CCN3CCC(c4ccccc4)CC3)(c3ccc(Cl)c(Cl)c3)C2)c1 (stereo unspecified) | 0.55 | -0.77 | -0.26
25 | O=S(=O)(NCCN1CCCC1)c1ccc(-c2cccc(CNCc3ccc(F)cc3)c2)cc1F | 3.24 | 5.71 | 4.01
26 | CCOc1ccc(C(=O)Nc2ccc(-c3nc4ccccc4[nH]3)cc2)cc1[N+](=O)[O-] | 1.79 | 2.52 | 1.46
27 | CC(C)c1nc(N2CCN(C(=S)NCc3ccccc3)CC2)c(C#N)c2c1COC(C)(C)C2 | -0.1 | 0.47 | 0.22
28 | O=C(c1cncc(-c2ccccc2)c1)N(Cc1cncn1Cc1ccccc1F)CC1CC1 | 0.88 | 0.96 | -0.58
29 | O=C(NCC1CCC(C(=O)O)CC1)c1ccc(/C=C/C(=O)N2CCc3ccccc3C2c2ccc3c(c2)OCO3)cc1 (stereo unspecified) | -0.02 | 1.62 | 0.31
30 | Cc1ccc(Cl)c2sc(N3CCN(C(=O)c4ccc([N+](=O)[O-])o4)CC3)nc12 | 62.4 | 54.6 | 27.6
31 | COc1ccc2nccc([C@@H](O)CN3CCC(NCc4ccc5c(c4)OCCO5)CC3)c2c1 | 6.76 | 5.93 | 0.41
32 | CC(C)c1ccc(NC(=O)NC2CCN(CCCCCN(C)C(=O)/C=C/c3ccc(Cl)c(Cl)c3)C2)cc1 (stereo unspecified) | 5.33 | 7.26 | 6.41
